The list is not random: actives were taken first. Their share in the collection is about 4.3%.
MITF act: activators of MITF-driven TRPM1 promoter reporter, primary screen, cell-based, SK-MEL-5, luciferase, single point; SK-MEL-5 TRPM1-promoter luciferase, 24 h; % of positive control, neutral wells = 0; activation, % at 12.5 µM; hit rate 0.75% among 300,000; AID 588334, 2011;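 active = mean activation of at least 80% with every replicate also reaching 80%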;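 also: 0% = neutral control wells and 100% = parthenolide positive control wells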
Wnt act: Wnt/beta-catenin pathway activators, primary screen, cell-based, plate reader, single point. Wnt/beta-catenin reporter cell assay, activator. activation, % at 9.35 µM. hit rate 1.2% among 300,000. AID 743398, 2014; in the data active = activation above about 30%, passing the limit was not always enough;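 also: 0% = neutral control wells and 100% = positive control wells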
SMARCA2 activ: SMARCA2 (BRM) function activators, primary screen, cell-based, luminescence, high throughput | MG213 cells, MMTV-luciferase reporter, dexamethasone, overnight | activation, % at 9.1 µM | hit rate 1% among 370,000; in the data active = activation above about 7.8%;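 also: 0% = vehicle wells and 100% = reference activator wells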
esBAF inh: Bmi1 luciferase reporter increase in mESCs, primary screen, esBAF inhibitor project, mouse ES cells, Bmi1 luciferase knock-in, single point. 24 h; 100% = twice the neutral-well signal. hit rate 2% among 350,000. reporter increase, % at 12.5 µM; in the data active = activation above about 40%;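 also: 0% = median of the plate's neutral control wells and 100% = double that signal; a rise in the Bmi1 reporter signal indicates esBAF inhibition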
MLL AF4-AF9 inh: inhibitors of AF4 peptide binding to AF9, primary screen, biochemical, AlphaScreen, biotin-AF4 peptide, FLAG-AF9, single point; Protein AF-9 (Homo sapiens), P42568; hit rate 0.47% among 350,000; AID 651704, 2012; inhibition, % at 10 µM;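 active = every replicate reaching a set inhibition limit, whatever the replicate mean, cut at about 25% in these data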;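 also: 0% = plate neutral control median and 100% = total signal loss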
FGF22 binding: binders of human FGF22 protein, primary screen, FGF22 synaptogenesis inhibitor project, biophysical, thermal shift, single point; Fibroblast growth factor 22 (Homo sapiens), Q9HCT0; recombinant FGF22 thermal shift, SYPRO orange fluorescence; percent of sucrose octasulfate shift, DMSO zero; activity (Tm shift, normalised), % at 9.99 µM; hit rate 1.5% among 340,000;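 active = mean Tm shift, scaled 0 neutral to 100 positive control, at about 1.3% or above, every replicate too, limit read from the data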
Target sequence (Q9HCT0 whole entry, looked up): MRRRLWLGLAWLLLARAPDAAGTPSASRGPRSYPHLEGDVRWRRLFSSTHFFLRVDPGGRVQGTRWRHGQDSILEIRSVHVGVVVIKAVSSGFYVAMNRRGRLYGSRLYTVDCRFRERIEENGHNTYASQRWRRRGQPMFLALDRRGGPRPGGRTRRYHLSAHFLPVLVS
Active calls of the source: *; · = no result given.

SMILES	MITF act	Wnt act	SMARCA2 activ	esBAF inh	MLL AF4-AF9 inh	FGF22 binding
COC(=O)[C@@H]1[C@@H](CO)[C@@H]2Cn3c(ccc(C4=CCCCC4)c3=O)[C@H]1N2C(=O)Cc1ccccn1	·	·	·	2	0	0
CN1C(=O)C(=Cc2c(OCc3cnc(Cl)s3)ccc3ccccc23)C(=O)N(C)C1=O	34	6	0	50*	3	0
CCCCn1c(O)c(C(C)=NCc2ccco2)c(=O)[nH]c1=O	·	45*	-7	-7	0	0
C=CCn1c(O)c(C(C)=NCc2ccco2)c(=O)[nH]c1=O	4	-1	-3	-7	·	·
CC(=O)OC1CC(OC2C(O)CC(OC3C(O)CC(OC4CCC5(C)C(CCC6C5CCC5(C)C(C7=CC(=O)OC7)CCC65O)C4)OC3C)OC2C)OC(C)C1OC1OC(CO)C(O)C(O)C1O (stereo not drawn)	-78	-26	-11	·	-3	0
CC=Cc1ccc2n(c1=O)C[C@@H]1[C@@H](CO)[C@H](C(=O)OC)[C@H]2N1CC1CCOCC1 (mixture of isomers)	·	·	·	6	0	0
CN1C(=O)C(=Cc2ccccc2OCc2ccccc2Cl)C(=O)N(C)C1=O	9	5	-3	·	·	·
Nc1ccc(N=Nc2ccccc2)cc1	35	16	-3	·	5	0
CCN(CC)c1ccc(/C=C2\C(=O)NC(=O)N(CC3CCCO3)C2=O)cc1 (stereo not drawn)	15	7	3	-2	2	43*
CCSC(=O)N1CCCCCC1	4	6	7.8*	-4	·	0
Cc1ccc(-n2c(O)c(C=Nc3ccc(S(N)(=O)=O)cc3)c(=O)[nH]c2=O)cc1	-16	0	-4	1	-14	43*
NCC(=O)c1ccccc1	54	15	-1	67*	0	0
COc1ccc(CC2(CCc3ccncc3)C(=O)NC(=O)NC2=O)cc1OC	0	37*	-1	-3	0	0
C/C=C/c1ccc(C2[C@@H]3CN(C(=O)C4CCC4)C[C@H]2N3)cc1 (stereo partly drawn)	·	·	·	·	·	0
COc1ccc(-c2ccc3n(c2=O)C[C@@H]2[C@@H](CO)[C@H](C(=O)O)[C@H]3N2C(=O)c2ccccc2F)cc1	·	·	·	-1	0	0
c1cc2c(cc1-c1ccc3c(c1)OCO3)CNCc1cnnn1-2	·	-1	5	51*	-2	0
COC(=O)[C@@H]1[C@@H](CO)[C@@H]2Cn3c(ccc(C4=CCCC4)c3=O)[C@H]1N2C(=O)CC1CC1	·	·	·	-3	0	0
COC(=O)C1=C(c2ccc(Cl)c(C(F)(F)F)c2)C[C@@H]2CC[C@H]1N2C(=O)NCc1ccc2c(c1)OCO2	0	57*	1	11	-1	0
Cc1ccc(OCCOc2cccc(C=C3C(=O)NC(=O)NC3=O)c2)cc1	-35	37*	3	-1	-4	-1
COc1ccc(-c2cc(C(=O)N3CCC4(CC3)OCCO4)c3ccccc3n2)cc1	48	8	1	41*	0	0
Cc1ccsc1C(=O)C1CCCN(Cc2cnc(N3CCCC3)s2)C1 (stereo not drawn)	-10	0	-3	·	4	44*
Cc1cc(N=Nc2ccccc2C)ccc1N	35	55*	4	31	13	0
COc1ccc(C(C)=O)cc1CC(C(=O)c1ccc(C)cc1)N(C)C (stereo not drawn)	-1	0	1	·	4	0
Cc1cc(C)cc(OCCOc2cccc(C=C3C(=O)NC(=O)NC3=O)c2)c1	·	3	0	15	-1	0
CC(NC1=NCCS1)c1ccccc1 (stereo not drawn)	3	49*	-4	·	-1	0
SMILES	MITF act	Wnt act	SMARCA2 activ	esBAF inh	MLL AF4-AF9 inh	FGF22 binding
Cc1ccc2c(c1N)C(=O)c1ccccc1C2=O	95*	44*	3	55*	·	0
Fc1cccc(-c2ccc3c(c2)CNCc2cnnn2-3)c1	·	1	0	43*	-1	1
CC(=O)OC1CC[C@]2(C#N)[C@H]3CC[C@]4(C)[C@H](C5C=CC(=O)O5)CCC4(O)C3CCC2(O)C1 (stereo partly drawn)	-36	-11	7.8*	-5	-4	0
C=CCn1c(=O)c(C=Nc2cccc([N+](=O)[O-])c2)c(O)n(CCCC)c1=O	-2	0	2	-4	·	·
CSc1ncc(CN2CCCC(C(=O)c3sccc3C)C2)cn1 (stereo not drawn)	-11	1	-1	·	3	0
CCc1c(-c2ccccc2)nc2ccccc2c1C(=O)N1CCC2(CC1)OCCO2	2	-2	-4	-5	-1	0
FC(F)(F)c1cccc(NC2=NCCS2)c1	·	-5	-3	·	-11	44*
Cc1oc(-c2ccc(F)cc2F)nc1CN1C[C@@H]2C[C@@H](C1)c1cccc(=O)n1C2	-12	-1	-2	·	0	44*
COc1ccc(C(C)=O)cc1CC(C(=O)c1ccccc1)N(C)C (stereo not drawn)	28	9	2	41*	·	·
CCOC(=O)[C@@H]1[C@@H]2NC(=S)N[C@@]1(C)Oc1ccccc12	·	·	·	·	-6	-1
CCOc1ccc(-c2cc(C(=O)N3CCC4(CC3)OCCO4)c3ccccc3n2)cc1	100*	24	-1	·	7	0
COc1ccc(C(=O)N2CCC3(CC2)OCCO3)cc1	·	1	-2	0	-1	0
CC1CN=C(NC(C)c2ccccc2)S1 (stereo not drawn)	1	-1	0	9	1	1
CN1C(=O)C(=Cc2ccc(SC3CCCCC3)o2)C(=O)N(C)C1=O	-4	-4	1	·	0	43*
COC(=O)[C@H]1[C@H](CO)[C@H]2Cn3c(cccc3=O)[C@@H]1N2Cc1nccs1	·	·	·	-4	-1	0
COC(=O)C1=C(c2ccc(C(C)=O)cc2)C[C@@H]2CC[C@H]1N2C(=O)NCc1ccc2c(c1)OCO2	1	3	0	-4	5	0
CC(C)Oc1ccc(CC2(CCc3ccncc3)C(=O)NC(=O)NC2=O)cc1	·	-4	-2	-6	0	0
CCCCn1c(=O)c(C=Nc2cccnc2Cl)c(O)n(CCCCl)c1=O	-14	51*	-2	·	0	0
COC(=O)[C@H]1[C@H](CO)[C@H]2Cn3c(ccc(-c4ccccc4F)c3=O)[C@@H]1N2C(C)=O	·	·	·	-1	-1	0
c1ccc(-c2ccc3c(c2)CNCc2cnnn2-3)cc1	·	-1	-1	13	-1	0

Bioassay records: PubChem, several laboratories
